Compound activity: PubChem BioAssay, several laboratories
aDG glyco act: increases alpha dystroglycan glycosylation | activation, % at 10 µM | actives 0.22% (n = 360,000) | Pro5-aDG cells, alpha-DG glycosylation AlphaScreen (IIH6); 0% Pro5, 100% B10-LARGE cell signal | AID 624168;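 active = activation of at least 8% versus controls, or a plate z-score of at least 8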;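 note: Pro5 are CHO cells carrying HIG-tagged alpha-DG that lacks glycosylation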
COUP-TFII inh: NR2F2 (human) inhibition, primary screen. P24468. HEK293T NGFI-A luciferase reporter, luminescence. inhibition, % at 8.6 µM. actives 0.7% (n = 370,000);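 active = inhibition above a per-plate cutoff, mean inhibition of test wells between control levels plus 3 SD, cut at about 38% in these data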;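 note: cells cotransfected with COUP-TFII expression vector driving the NGFI-A reporter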
Target sequence (P24468 whole entry, looked up): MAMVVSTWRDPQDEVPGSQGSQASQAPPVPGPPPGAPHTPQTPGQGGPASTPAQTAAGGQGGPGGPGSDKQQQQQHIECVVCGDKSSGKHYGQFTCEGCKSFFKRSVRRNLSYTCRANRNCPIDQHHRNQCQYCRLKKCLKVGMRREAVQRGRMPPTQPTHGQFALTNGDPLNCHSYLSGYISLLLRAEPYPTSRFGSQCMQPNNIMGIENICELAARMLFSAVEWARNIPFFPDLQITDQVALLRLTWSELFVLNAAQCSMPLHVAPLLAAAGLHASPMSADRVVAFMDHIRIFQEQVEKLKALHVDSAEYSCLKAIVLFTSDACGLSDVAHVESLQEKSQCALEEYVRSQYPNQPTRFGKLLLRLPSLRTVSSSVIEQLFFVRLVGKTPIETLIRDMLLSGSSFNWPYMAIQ
HIV Env fusion: HIV envelope-mediated fusion inhibition; HeLa-JRFL Env/CEM21 cell fusion, luciferase; inhibition, % at 12.3 µM; actives 1.1% (n = 360,000); AID 651610;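 active = mean replicate inhibition score of at least 50 and every replicate individually at or above 50; inconclusive = only one of the two criteria met; inactive = mean below 50 and not all replicates reaching 50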
Gli-Sufu block: antagonists of Gli-Sufu signaling; Sufu-KO-LIGHT fibroblasts, Gli luciferase reporter luminescence; inhibition, % at 5 µM; actives 0.74% (n = 340,000);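 active = inhibition above about 55%, limit read from the data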
GalR3 antag: blocks the human galanin receptor 3; O60755; HEK293 GalR3-CNG cAMP membrane potential fluorescence; galR3 body fused to GalR1 C-terminus; inhibition, % at 3 µM; actives 0.44% (n = 360,000);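 active = inhibition above the screen-wide average plus 3 SD, cut at about 13% in these data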;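 note: forskolin and galanin both at EC90 stimulate the cells; cAMP rise reported by CNG channel membrane potential dye signal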
Target sequence (O60755 1-299 limits assumed): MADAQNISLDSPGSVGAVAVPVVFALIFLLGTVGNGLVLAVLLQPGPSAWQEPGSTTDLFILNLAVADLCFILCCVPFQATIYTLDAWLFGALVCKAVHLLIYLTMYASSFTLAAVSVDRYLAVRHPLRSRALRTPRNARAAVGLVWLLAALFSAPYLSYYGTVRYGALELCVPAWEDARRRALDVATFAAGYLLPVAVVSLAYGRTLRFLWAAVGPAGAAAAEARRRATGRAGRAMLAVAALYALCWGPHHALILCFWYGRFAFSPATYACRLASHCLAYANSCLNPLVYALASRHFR
GalR3 conf: GalR3 (human) antagonism, confirmation | shares compounds with GalR3 antag | HEK293 GalR3 CNG cAMP biosensor, membrane potential fluorescence; galR3 fused to GalR1 carboxy tail; challenged with forskolin and galanin at EC90 | inhibition, % at 3 µM | actives 59% (n = 1,600);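 active = inhibition above the primary screen's cutoff, the mean inhibition of all screened compounds plus 3 SD, cut at about 13% in these data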
CNG parental: acts as nonspecific agonist in parental HEK-CNG cells | shares compounds with GalR3 antag | HEK293-CNG parental cells, cAMP membrane potential fluorescence; normalised: DMSO wells 0%, forskolin wells 100% | activation, % at 3 µM | actives 10% (n = 1,600) | AID 652268; in the data active = activation above about 1.3%
VP16 Luc counter: counter-screen for COUP-TFII antagonists: inhibitors of VP16; HEK293 Gal4-VP16 luciferase reporter, luminescence; inhibition, % at 8.5 µM; AID 687007; actives 25% (n = 2,500); shares compounds with COUP-TFII inh; in the data active = inhibition above about 13%
COUP-TFII conf: COUP-TFII (NR2F2) inhibition, confirmation assay | inhibition, % at 8.5 µM | AID 687008 | actives 45% (n = 2,500) | shares compounds with COUP-TFII inh | HEK293 NGFI-A luciferase reporter, luminescence;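 active = mean inhibition over three repeats above a set limit taken from the earlier primary screen, cut at about 38% in these data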
Large screens that a line does not name were inactive (follow-up assays come after a bar, where shown). In the library only some 2.1% were active in any assay of this set; here they are far more common.

CCC(=O)N(C)C[C@@H]1Oc2ncc(-c3ccccc3C)cc2C(=O)N([C@H](C)CO)C[C@H]1C	none (no result: aDG glyco act, COUP-TFII inh, Gli-Sufu block, GalR3 antag)
C[C@H](O)C#Cc1cnc2c(c1)C(=O)N([C@@H](C)CO)C[C@@H](C)[C@H](CN(C)Cc1cccc(F)c1)O2	none (no result: aDG glyco act, COUP-TFII inh, Gli-Sufu block, GalR3 antag)
Cc1ccc(NC(=O)Cn2c(=O)cnc3ccccc32)cc1S(=O)(=O)N1CCCCC1	none
CC[C@H]1CN2CCc3cc(OC)c(OC)cc3C2C[C@@H]1C[C@H]1NCCc2cc(OC)c(OC)cc21 (some centres not stated)	COUP-TFII inh 92, Gli-Sufu block 65 (no result: HIV Env fusion, GalR3 antag) | VP16 Luc counter inactive | COUP-TFII conf 84
CO[C@H]1CN(C)C(=O)c2ccc(NC(=O)Cc3ccccc3)cc2OC[C@@H](C)NC[C@H]1C	none (no result: aDG glyco act, COUP-TFII inh, Gli-Sufu block, GalR3 antag)
CO[C@H]1O[C@H](CO)[C@@H](OC(=O)c2ccc(Br)cc2)[C@H](OC(=O)c2cc3ccccc3[nH]2)[C@H]1OC(=O)c1cc2ccccc2[nH]1	none (no result: aDG glyco act, COUP-TFII inh, Gli-Sufu block, GalR3 antag)
COc1cc(NC(=O)c2cccc3c(-c4cccnc4)coc23)cc(OC)c1OC	COUP-TFII inh 52 (no result: Gli-Sufu block) | VP16 Luc counter inactive | COUP-TFII conf inactive
CCCNC(=O)N1[C@@H]2c3ccc(-c4cccc(OC)c4)c(=O)n3C[C@H]1[C@H](CO)[C@H]2C(=O)NC1CCC1	none (no result: aDG glyco act, COUP-TFII inh, Gli-Sufu block, GalR3 antag)
C[C@H](CO)N1C[C@H](C)[C@@H](CN(C)Cc2ccc3c(c2)OCO3)OCCCC[C@H](C)Oc2ccc(NC(=O)C3CCCCC3)cc2C1=O	none (no result: aDG glyco act, COUP-TFII inh, Gli-Sufu block, GalR3 antag)
O=C(COC(=O)c1ccccc1O)NC(c1ccccc1)c1ccccc1	COUP-TFII inh 41 | VP16 Luc counter inactive | COUP-TFII conf inactive
COC(=O)c1cnn(-c2ccc(F)cc2F)c1/C=N/NC(=S)Nc1ccccc1	COUP-TFII inh 48.0 (no result: aDG glyco act, HIV Env fusion, Gli-Sufu block, GalR3 antag) | VP16 Luc counter inactive | COUP-TFII conf inactive
CCCCCC(=O)Nc1cccc(C2=NOC3(C2)C[C@@H](C(N)=O)N(C(=O)Cc2ccc([N+](=O)[O-])cc2)C3)c1 (some centres not stated)	none
Cc1ccc(S(=O)(=O)N(C)C[C@@H]2Oc3ccc(NC(=O)Nc4ccc(C(F)(F)F)cc4)cc3CC(=O)N([C@@H](C)CO)C[C@@H]2C)cc1	none (no result: aDG glyco act, COUP-TFII inh, Gli-Sufu block, GalR3 antag)
O=C(CCl)Nc1cc(SCC(O)CO)cc([N+](=O)[O-])c1 (configuration not stated)	COUP-TFII inh 69, Gli-Sufu block 63 | VP16 Luc counter 28 | COUP-TFII conf 73
CN(C)CCCNC(=O)C[C@H]1CC[C@@H](NC(=O)c2ccccc2F)[C@H](CO)O1	none (no result: aDG glyco act, COUP-TFII inh, Gli-Sufu block, GalR3 antag)
COc1ccc(NC(=O)C2Cc3c(-c4cccc(C(C)=O)c4)ccnc3O2)cc1OC (configuration not stated)	COUP-TFII inh 75, GalR3 antag 61 (no result: Gli-Sufu block) | GalR3 conf 104 | CNG parental inactive | VP16 Luc counter inactive | COUP-TFII conf 49
O=C(Cn1cnc2ccccc21)Nc1ccc2c(c1)OCCCO2	COUP-TFII inh 39.0 | VP16 Luc counter inactive | COUP-TFII conf inactive
CN(C)S(=O)(=O)c1ccc(C(=O)Nc2nc(-c3cccs3)cs2)cc1	COUP-TFII inh 53.6, HIV Env fusion 76.4 | VP16 Luc counter inactive | COUP-TFII conf inactive
Cc1ccc(OCC(=O)N/N=C/c2cccn2C)cc1C	none
C[C@@H]1CN([C@H](C)CO)S(=O)(=O)c2ccc(C3=CCCCC3)cc2O[C@H]1CN(C)C(=O)C1CCC1	none (no result: aDG glyco act, COUP-TFII inh, Gli-Sufu block, GalR3 antag)
O=C(OC12CCCN(C1)/C(=C/c1ccncc1)C2)c1ccccc1 (configuration not stated)	COUP-TFII inh 45 (no result: aDG glyco act, HIV Env fusion, Gli-Sufu block, GalR3 antag) | VP16 Luc counter inactive | COUP-TFII conf inactive
COC(=O)c1cn(C[C@@H](Cc2ccccc2)NC(=O)Nc2ccccc2)nn1	none (no result: aDG glyco act, COUP-TFII inh, Gli-Sufu block, GalR3 antag)
CCOc1ccc(CN2CCN(C(=O)c3cccc4ccccc34)CC2)cc1	COUP-TFII inh 59 | VP16 Luc counter inactive | COUP-TFII conf inactive
c1ccc(CN2CCC(CNc3ncnc4ccccc34)C2)cc1 (configuration not stated)	COUP-TFII inh 41 | VP16 Luc counter inactive | COUP-TFII conf inactive
O=C(C1CC1)N1CCC(c2nc(-c3ccc(S(=O)(=O)NCC4CCCO4)cc3)no2)CC1 (configuration not stated)	COUP-TFII inh 45.4 (no result: HIV Env fusion) | VP16 Luc counter inactive | COUP-TFII conf inactive
CCN(CC(=O)NCc1ccc(Cl)cc1)C(=O)c1cc(OC)cc(OC)c1	COUP-TFII inh 53.4 | VP16 Luc counter inactive | COUP-TFII conf inactive
COc1ccccc1N1CCN(C(=O)c2sc3nc(-c4ccc(F)cc4)cn3c2C)CC1	COUP-TFII inh 52, HIV Env fusion inconclusive (no result: GalR3 antag) | VP16 Luc counter inactive | COUP-TFII conf inactive
O=C(C[C@H]1C[C@H]2c3cc(NC(=O)C4CCOCC4)ccc3O[C@H]2[C@H](CO)O1)NCc1ccccc1F	none (no result: aDG glyco act, COUP-TFII inh, Gli-Sufu block, GalR3 antag)
Oc1ccc(-c2n[nH]c(C(F)(F)F)c2-c2ccccc2)c(O)c1	COUP-TFII inh 65, Gli-Sufu block 70, GalR3 antag 47 | GalR3 conf 89 | CNG parental inactive | VP16 Luc counter inactive | COUP-TFII conf 48
COc1ccc(CN(C)C[C@@H]2OCCCC[C@H](C)Oc3ccc(NC(=O)Cc4ccccc4)cc3C(=O)N([C@H](C)CO)C[C@H]2C)cc1	none (no result: aDG glyco act, COUP-TFII inh, Gli-Sufu block, GalR3 antag)
COc1ccc(-c2coc3c(C(=O)NCC4CCOCC4)cccc23)c(C)c1	COUP-TFII inh 42 (no result: Gli-Sufu block) | VP16 Luc counter inactive | COUP-TFII conf inactive
NC(=O)NCC#Cc1ccc2c(c1)[C@]1(C(=O)N2)[C@H](C(N)=O)[C@H]2C(=O)O[C@H](c3ccccc3)[C@H](c3ccccc3)N2[C@@H]1c1ccccc1OCCO	none (no result: aDG glyco act, COUP-TFII inh, Gli-Sufu block, GalR3 antag)
COc1cccc(-c2ccc3c(c2)O[C@@H](CN(C)C(=O)c2ccccc2F)[C@@H](C)CN([C@@H](C)CO)S3(=O)=O)c1	none (no result: aDG glyco act, COUP-TFII inh, Gli-Sufu block, GalR3 antag)
COc1cccc2c(=O)cc(C)n(CC(=O)Nc3cccc(C)c3)c12	COUP-TFII inh 46.6 | VP16 Luc counter inactive | COUP-TFII conf inactive
CC(C)(C)c1ccc(-n2ncc3c2CCCC3NC(=O)CN2CCCC2=O)cc1 (configuration not stated)	COUP-TFII inh 43.0, HIV Env fusion 68.4 | VP16 Luc counter inactive | COUP-TFII conf inactive
CNC[C@@H]1Oc2c(NC(=O)c3cnccn3)cccc2C(=O)N([C@H](C)CO)C[C@@H]1C	none (no result: aDG glyco act, COUP-TFII inh, Gli-Sufu block, GalR3 antag)
COc1ccc(Cl)cc1S(=O)(=O)N1CCCc2ccccc21	none
CCCCCc1ccc(OCCC[n+]2ccccc2)c(CCCCC)c1	COUP-TFII inh 57, Gli-Sufu block 83, GalR3 antag 31 | GalR3 conf 36 | CNG parental 1.8 | VP16 Luc counter 14 | COUP-TFII conf inactive
COc1ccc(NC(=O)c2ccc(CN3CCN(c4ccccc4)CC3)cc2)cc1	COUP-TFII inh 48.2 (no result: HIV Env fusion) | VP16 Luc counter inactive | COUP-TFII conf inactive
O=C(CN1C(=O)c2ccccc2S1(=O)=O)N1CCN(c2ccccc2F)CC1	none (no result: HIV Env fusion)
